Compounds without any hit were thinned out: in the full panel of roughly 83,000, 20% have a hit.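 Results are percent growth after 48 hours of single-concentration exposure. 100 means growth as in untreated cells, lower positive values show inhibition; negative values down to -100 show cell death.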 Activity calls are given as the source filed them.
The compounds below were run on RPMI-8226 leukemia (assay: NCI-60 one-dose screen, 48 h (100 = growth as untreated, 0 = no growth, -100 = all killed)). Conditions: 10 µM unless noted.
Experimental: Growth inhibition of the RPMI-8226 human tumor cell line is measured as a screen for anti-cancer activity. Cells are grown in 96 well plates and exposed to the test compound for 48 hours. Compounds are tested at a single concentration, which is 10^-5 M for most compounds. The reported endpoint is percent growth (GI% or GIPRCNT), where numbers from 0 - 100% represent growth inhibition, and numbers from -100% - 0 represent cell death. For example, a value of 40 represents 60% growth inhibition. A value of 0 means no net growth occurred over the course of the experiment. A value of -40 indicates 40% of cells at the beginning of the experiment died by the end of the experiment. A value of -100 means all cells are dead at the end of the experiment.
NCI-60 Human Tumor Cell Lines Screen was performed using the standard one-dose NCI protocol, which is described in more detail at https://dtp.cancer.gov/discovery_development/nci-60/default.htm.
Compounds with GIPRCNT values below 10 were considered active. Activity score was based on GIPRCNT using the following formula: […]
Score is 0 for GIPRCNT values of 100 or above, 50 for GIPRCNT values of 0, and 100 for GIPRCNT values of -100.

| Compound | growth |
| --- | --- |
| N#Cc1ccc(-c2ccc(COc3ccc(CC4SC(=O)NC4=O)cc3)cc2)cc1 (stereo not given) | 48.5% (inactive) |
| C=C(CN=[N+]=[N-])[C@@H]1CC[C@]2(C)[C@H](CC[C@@H]3[C@H]4[C@H]5OC(=O)[C@@]4(CCC5(C)C)CC[C@]32C)[C@@]1(C)CCC#N | 57% [100 µM] (inactive) |
| Cc1ncc(C(=O)Nc2ccc(CN3CCN(C)CC3)c(C(F)(F)F)c2)cc1C#Cc1c(N)ncc2ccc(C#N)cc12 | 40.6% (inactive) |
| CC[C@]1(O)CC2CN(CCc3c([nH]c4ccccc34)[C@@](C(=O)OC)(c3cc4c(cc3OC)N(C=O)[C@H]3[C@@](O)(C(=O)OC)[C@H](OC(C)=O)[C@]5(CC)C=CCN6CC[C@]43[C@@H]65)C2)C1 (stereo not given in full) | 18.7% (inactive) |
| CC1Cc2ccc(OCCN(C)C)cc2C1=O (stereo not given) | 88.4% (inactive) |
| CC1(C)OC2[C@@H](CNC(=O)NC(=O)NC(=O)CI)O[C@@H](n3cnc4c(NC(=O)Nc5ccccc5)ncnc43)[C@H]2O1 (stereo not given in full) | 64.2% (inactive) |
| CSc1nc(N)c(N=Nc2ccc(S(=O)(=O)Nc3nnc(C)s3)cc2)c(=O)[nH]1 | 132% (inactive) |
| CCOC(=O)C(=Cc1ccccc1[N+](=O)[O-])C(=O)OCC | 10.7% (inactive) |
| CC1=C/C(=C(\c2cc(C)c(O)c(C(=O)O)c2)c2c(Cl)cccc2Cl)C=C(C(=O)O)C1=O | 102% (inactive) |
| Cc1cccc(C[C@H](NC(=O)Nc2ccc(Cl)cc2F)C(=O)N[C@@H]2C(=O)N3C[C@H](O)C[C@H]3C(=O)N3CCCC[C@H]3C(=O)N[C@@H](C)C(=O)N3C[C@H](C)C[C@H]3C(=O)O[C@H]2C)c1 | 6.39% (active) |
| O=c1cc(-c2ccccc2)oc2cc(OCc3cn(Cc4ccc(F)cc4)nn3)cc(O)c12 | 93.7% [100 µM] (inactive) |
| c1nc(N2CCOCC2)c2[nH]ccc2n1 | 94.1% (inactive) |
| CCc1cccc(Cl)c1 | 101% (inactive) |
| Cc1ccc(Oc2c(/C=N/NC(=O)Cn3c(=O)sc4ccccc43)c(C)nn2-c2ccccc2)cc1 | 32.8% (inactive) |
| Fc1ccc(NC(=S)c2ccccc2)cc1 | 89% (inactive) |
| N=C(N)c1ccc(-c2ccc(-c3ccc(-c4cccs4)s3)s2)cc1F | 49.4% (inactive) |
| CCOC(=O)c1cc(C(=O)c2ccc(OC)c(OC)c2)n2ccc(-c3ccccn3)cc12 | 72.9% (inactive) |
| C[C@]12CCc3c(ccc4cc(O)ccc34)[C@@H]1CC[C@H]2O | 94.6% (inactive) |
| COC(=O)c1cc(O)c2c(c1C(=O)OC)C[C@H]1[C@@H]3CC=C4C[C@@H](O)CC[C@]4(C)[C@H]3CC[C@]21C | 16.6% (inactive) |
| CN(C)Cc1ccc[nH]1 | 136% (inactive) |

| Compound | growth |
| --- | --- |
| Nc1cc(N)c(N=Nc2ccc(S(=O)(=O)O)cc2)cc1N=Nc1ccc(-c2ccc(N=Nc3ccc(O)c(C(=O)O)c3)cc2)cc1 | 99.2% (inactive) |
| FC(F)(F)c1ccc2c(c1)Sc1ccccc1N2 | 92.7% (inactive) |
| O=S(=O)(NCCNc1nccc(-c2c(-c3cccc(F)c3)nc3occn23)n1)c1ccc(C(F)(F)F)cc1 | 75.5% (inactive) |
| O=C(Nc1cccc2cccnc12)c1cc(C(=O)c2ccc(Cl)cc2)n2ccc(-c3ccncc3)cc12 | 103% (inactive) |
| O=C(Nc1cccc(F)c1)c1cc(=O)[nH]c2cc(Br)ccc12 | 76.1% (inactive) |
| C=C(C)[C@@H]1CC[C@]2(C)[C@H](CC=C3[C@@H]4[C@@H](C)[C@H](C)CC[C@]4(C(N)=O)CC[C@]32C)[C@@]1(C)CCC#N | -21.1% [100 µM] (active) |
| CC1=CC[C@@H]2C(C)(C)[C@@H](O)CC[C@@]2(C)[C@@H]1COc1ccc2ccc(=O)oc2c1 | 19.8% (inactive) |
| COc1ccc2c3ccnc(C(F)(F)F)c3n(CCCCN)c2c1 | 31.3% (inactive) |
| Cn1cc(-c2nnc(-c3ccccc3)s2)c2cc(Br)cnc21 | 85.8% (inactive) |
| COc1ccc(-c2c(C)nn3c(NCCN4CCOCC4)cc(C)nc23)cc1OC | 105% (inactive) |
| O=C(CSc1nc2ccc([N+](=O)[O-])cc2[nH]1)Nc1ccc(F)c(Cl)c1 | -22.3% (active) |
| O=C(NCc1ccc(Cn2c(=O)sn(-c3ccccc3)c2=O)cc1)OCc1ccc2c(Br)cc(Br)c(O)c2n1 | -17.7% (active) |
| C=C(C)C1CCC2(C(=O)O)CCC3(C)C(CCC4C5(C)CCC(OC(=O)NCc6ccccc6)C(C)(C)C5CCC43C)C12 (stereo not given) | 8.22% (active) |
| C=C(C)[C@@H]1CC[C@]2(c3ncc(C)o3)CC[C@]3(C)[C@H](CC[C@@H]4[C@@](C)(CCC#N)[C@H](C(=C)C)CC[C@]43C)[C@@H]12 | -41% [100 µM] (active) |
| Cn1cc(-c2noc(-c3cn(C)c4ncccc34)n2)c2cc(Cl)ccc21 | 96.6% (inactive) |
| Cc1ccc(C2=C/C(=C/c3ccc(Br)cc3)C(=O)N2CCc2ccc(S(N)(=O)=O)cc2)cc1 | 96.1% (inactive) |
| CCOC(=O)c1nn(C2CCCCO2)c2ccc(NC(=O)Cn3nnc4ccccc43)cc12 (stereo not given) | 107% (inactive) |
| CC(=O)n1cc(C=O)c2ccccc21 | 97.6% (inactive) |
| N#C/C(C(=O)c1ccccc1)=C1/C(=O)Nc2ccc(Br)cc21 | 102% (inactive) |
| c1ccc(-c2nnc(-c3c[nH]c4ncccc34)s2)cc1 | 91.9% (inactive) |

Source: PubChem BioAssay (NCI)
